High-throughput results: PubChem, several laboratories
PostGolgi yeast = phenotypic screen on post-Golgi transport, primary screen; 0.9% of 98,000 active; inhibition, % at 10 µM; AID 739, 2007; post-Golgi transport phenotypic cell assay;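 note: yeast cells grown in 1536-well plates; yeast grown about 18 h at 30C before absorbance read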
CYP2C19 inh = blockers of cytochrome P450 2C19 activity – biochemical, luminescence, ADME assay, primary screen. CYP2C19 Supersomes, luciferin-H EGE luminescence, 30 min. inhibition, % at 5 µM. 21% of 96,000 active;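 active = CYP2C19 inhibition above a set limit at 5 µM in the primary screen, cut at about 50% in these data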
CYP2C9 activ = human CYP2C9 activators, primary screen, biochemical, luminescence; Cytochrome P450 2C9 (Homo sapiens), P11712; recombinant CYP2C9, luciferin-H conversion; stronger effect = higher value; factor 1 = untreated enzyme, 0 = blocked; activation factor at 5 µM; 1.4% of 96,000 active;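 active = activation factor of 2 or more for CYP2C9 at a 5 µM dose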
Target sequence (P11712 whole entry, looked up): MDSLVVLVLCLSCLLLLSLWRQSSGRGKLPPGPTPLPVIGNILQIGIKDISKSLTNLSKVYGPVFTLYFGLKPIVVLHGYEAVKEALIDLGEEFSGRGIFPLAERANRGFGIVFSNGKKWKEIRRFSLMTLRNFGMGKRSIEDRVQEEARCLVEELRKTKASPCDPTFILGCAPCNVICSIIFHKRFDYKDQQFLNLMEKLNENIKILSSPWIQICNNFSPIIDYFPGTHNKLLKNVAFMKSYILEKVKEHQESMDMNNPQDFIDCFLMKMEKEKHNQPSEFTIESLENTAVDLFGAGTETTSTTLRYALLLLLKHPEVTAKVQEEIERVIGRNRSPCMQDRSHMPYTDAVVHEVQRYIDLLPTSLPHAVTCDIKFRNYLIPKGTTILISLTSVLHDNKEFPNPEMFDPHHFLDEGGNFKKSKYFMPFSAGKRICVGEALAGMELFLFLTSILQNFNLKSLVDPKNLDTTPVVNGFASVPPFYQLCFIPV
CYP2C9 inh = blockers of cytochrome P450 2C9 activity – biochemical, luminescence, ADME assay, primary screen | 20% of 96,000 active | AID 777, 2007 | CYP2C9 Supersomes, luciferin-H conversion | inhibition, % at 5 µM;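 active = blocking of liver enzyme CYP2C9 beyond about 50% at 5 µM, limit read from the data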
PostGolgi ctrl = growth inhibition of yeast control strain, primary screen, counter-screen for post-Golgi transport modulator project. efflux-deficient yeast background strain, growth absorbance A615, 16 h. inhibition, % at 10 µM. 5% of 98,000 active
CYP2C19 act = human CYP2C19 activators, primary screen, biochemical, luminescence; 96,000 tested, under 10 active; Cytochrome P450 2C19 (Homo sapiens), P33261; AID 1025, 2008; recombinant CYP2C19, luciferin-H EGE luminescence; stronger effect = higher value; 0 = fully inhibited enzyme, 1 = untreated enzyme; activation factor at 5 µM;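 active = activation factor of at least 2 at 5 µM in the primary screen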
Of the large screens only hits and unclear results are named; the others gave an inactive call. In the library only some 32% were active in any assay of this set; here they are far more common. Cut-off read from the data, not from the text of the source, unless noted: active = inhibition above about 30%; inactive = the rest.

N#Cc1nc(-c2cccs2)oc1NCCc1ccccc1	CYP2C9 inh 67.8, PostGolgi ctrl 34.5
COC(=O)C(NC(C)=O)(Nc1nc2c(C)cc(C)cc2s1)C(F)(F)F (stereo not drawn)	CYP2C19 inh 92, CYP2C9 inh 99
CCOC(=O)C1=C(N)OC2=C(C(=O)CC(C)(C)C2)C1c1ccco1 (stereo not drawn)	none
CCc1nnc(NC(=O)CSc2nnc(-c3cc4ccccc4cc3O)n2CCOC)s1	CYP2C9 inh 53.7
CC(C)CNS(=O)(=O)c1ccc(S(=O)(=O)N2CCCN(Cc3ccccc3)C2)cc1	CYP2C19 inh 50
Cn1c(NCCCN2CCOCC2)nc2c1c(=O)n(Cc1ccc(Cl)c(Cl)c1)c(=O)n2C	none
COc1ccc(CCN2CC(C(=O)NCc3ccco3)CC2=O)cc1OC (stereo not drawn)	PostGolgi ctrl 33
COc1ccccc1Nc1nc(C)cc(C)c1C(N)=O	none
Cc1cc(C)c(C#N)c(N2CCN(Cc3ccccc3)CC2)n1	CYP2C19 inh 62, CYP2C9 inh 50
CCOc1ccccc1OCC(=O)Nc1nnc(C)s1	none
Cc1nn(-c2ccccc2)c(Cl)c1C(=O)OC(C)C(=O)Nc1ccc2c(c1)OCO2 (stereo not drawn)	CYP2C19 inh 85, CYP2C9 inh 79
CCC(C)c1ccc(O)c(NC(=O)c2cncc(Br)c2)c1 (stereo not drawn)	CYP2C9 inh 50.3
O=C(NC1CCCc2ccccc21)c1cccc(S(=O)(=O)N2CCN(c3ccccc3)CC2)c1 (stereo not drawn)	CYP2C9 inh 82
CCCCNC(=S)NC(=O)c1ccc([N+](=O)[O-])cc1	none
CCOC(=O)C1CCN(C(=O)Cc2ccc(C)cc2)CC1	CYP2C9 inh 51.6
COc1ccccc1-c1noc(-c2ccncc2)n1	CYP2C19 inh 89.2
COC(=O)C(Cc1ccccc1)NC(=O)CSc1nc(N)cc(=O)[nH]1 (stereo not drawn)	none
O=C(CN1CCN(Cc2ccccc2)CC1)N1CCCc2c1c(=O)oc1ccc(O)cc21	none
Cc1cc(C)n(Cc2ccc(C(=O)O)cc2)n1	none
Cc1ccc(OC(C)C)c(CN(CCO)CCO)c1	none
CC1Cc2ccccc2N1Cc1nc2cc(C(F)(F)F)ccc2c(=O)[nH]1 (stereo not drawn)	CYP2C9 inh 51
CC1CCCN(c2c([N+](=O)[O-])c(=O)oc3ccccc23)C1 (stereo not drawn)	CYP2C19 inh 94.3
CC(Sc1n[nH]c(N)n1)c1nc2scc(-c3cccs3)c2c(=O)[nH]1 (stereo not drawn)	CYP2C9 inh 59
O=C(NCc1ccco1)[C@@H]1CSC2c3ccccc3C(=O)N21 (stereo partly drawn)	CYP2C19 inh 57.0
CC(C)CN1C(=O)NC(NC(=O)c2cccnc2)(C(F)(F)F)C1=O (stereo not drawn)	none
CN(C)c1ccc(NC(=O)CSCc2nc3c(nnn3Cc3ccc(F)cc3)c(=O)[nH]2)cc1	CYP2C9 inh 59.4
O=C(Nc1ccccc1C(=O)NC1CCCC1)NC1CCCC1	none
CCCCOc1ccc(C(=O)Nc2ccncc2)cc1	CYP2C19 inh 98.7, CYP2C9 inh 99.4
CCCC(=O)NC(c1ccco1)c1cc(Cl)c2cccnc2c1O (stereo not drawn)	none
Cc1cc2c3c(c1C)C1(C(=O)N3C(C)(C)CC2C)C(C#N)=C(N)Oc2cc(O)ccc21 (stereo not drawn)	none
CC(C)NC(=O)CN1C(=O)NC(CCc2ccccc2)C1=O (stereo not drawn)	none
COC(=O)c1nc(-c2ccccc2)oc1N(C)C	CYP2C9 activ 2.9
Cc1noc(C)c1S(=O)(=O)N(C)CC(=O)Nc1ccc(F)cc1	none
Cc1ccccc1NC(=O)C(C)O/N=C/c1cccc([N+](=O)[O-])c1 (stereo not drawn)	CYP2C19 inh 95.3, CYP2C9 inh 93.3
c1nc(N2CCNCC2)c2sc3nc(N4CCOCC4)c4c(c3c2n1)CCC4	none (no result: PostGolgi yeast, PostGolgi ctrl)
S=c1[nH]nc(C2CCCCC2)n1/N=C/c1ccc(Br)s1	none
COc1ccc2cc(CN(Cc3cccnc3)Cc3nnnn3Cc3ccccc3)c(=O)[nH]c2c1	CYP2C19 inh 93, CYP2C9 inh 90
Cc1cc(C)cc(OCC(=O)Nc2ccccc2N2CCCCC2)c1	none
Cc1sc2ncnc(SCC(=O)NNC(=O)COc3cccc4ccccc34)c2c1C	none
